Experiments:
Details in all cases: Compound Concentration (nM):1000
HIPK2 = system: HIPK2
HIPK3 = system: HIPK3
HIPK4 = system: HIPK4
HPK1 = system: T1, HPK1
T1 construct: gene MAP4K1

HUNK = system: HUNK
ICK = system: ICK
IGF1R = system: IGF1R
IKK-alpha = system: T2, IKK-alpha
T2 construct: gene CHUK

IKK-beta = system: T3, IKK-beta
T3 construct: gene IKBKB

IKK-epsilon = system: T4, IKK-epsilon
T4 construct: gene IKBKE

INSRR = system: INSRR
INSR = system: INSR
IRAK1 = system: IRAK1
IRAK3 = system: IRAK3
IRAK4 = system: IRAK4
ITK = system: ITK
[1] = system: JAK1(JH1domain-catalytic)
[2] = system: JAK1(JH2domain-pseudokinase)
[3] = system: JAK2(JH1domain-catalytic)
[4] = system: JAK3(JH1domain-catalytic)
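Note: KINOMEscan scanMAX binding as percent activity remaining versus control; lower means stronger binding.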

Row | Structure (SMILES) | Percent Control (HIPK2) | Percent Control (HIPK3) | Percent Control (HIPK4) | Percent Control (HPK1) | Percent Control (HUNK) | Percent Control (ICK) | Percent Control (IGF1R) | Percent Control (IKK-alpha) | Percent Control (IKK-beta) | Percent Control (IKK-epsilon) | Percent Control (INSRR) | Percent Control (INSR) | Percent Control (IRAK1) | Percent Control (IRAK3) | Percent Control (IRAK4) | Percent Control (ITK) | Percent Control [1] | Percent Control [2] | Percent Control [3] | Percent Control [4]
1 | NS(=O)(=O)c1ccc(N/N=C2\C(=O)Nc3ccc(C(=O)NCCc4c[nH]cn4)cc32)cc1 [GW300660X] | 7.5% | 12% | 100% | 74% | 100% | 22% | 100% | 85% | 100% | 100% | 100% | 96% | 82% | 100% | 99% | 100% | 100% | 20% | 80% | 64%
2 | CN(C)c1cc2c(Nc3ccc4c(cnn4Cc4ccccc4)c3)ncnc2cn1 [GW282974X] | 90% | 100% | 79% | 100% | 100% | 90% | 100% | 92% | 100% | 76% | 100% | 63% | 100% | 100% | 100% | 87% | 100% | 92% | 100% | 99%
3 | CC1=C(C(=O)Nc2ccc3[nH]ncc3c2)C(c2ccc(Cl)c(Cl)c2)CC(=O)N1 (stereo not shown) [GSK299115A] | 92% | 83% | 100% | 100% | 80% | 83% | 93% | 81% | 76% | 100% | 100% | 100% | 88% | 56% | 100% | 74% | 41% | 86% | 13% | 9.3%
4 | CCS(=O)(=O)c1ccc(OC)c(Nc2ncc(-c3cccc(OC)c3)o2)c1 [GW580509X] | 56% | 45% | 18% | 88% | 100% | 100% | 100% | 100% | 100% | 100% | 100% | 95% | 90% | 100% | 100% | 100% | 100% | 97% | 94% | 62%
5 | CCS(=O)(=O)c1ccc(OC)c(Nc2ncc(-c3cccc(F)c3)o2)c1 [GW621970X] | 87% | 79% | 74% | 100% | 100% | 100% | 100% | 100% | 100% | 98% | 100% | 100% | 48% | 100% | 61% | 100% | 100% | 98% | 100% | 75%
6 | NS(=O)(=O)c1ccc(N/N=C2\C(=O)Nc3ccc(Cl)cc32)cc1 [GW280670X] | 100% | 90% | 100% | 88% | 100% | 94% | 100% | 100% | 100% | 72% | 100% | 100% | 100% | 100% | 100% | 100% | 100% | 80% | 100% | 100%
7 | COc1cc2ncn(-c3cc(O[C@H](C)c4ccccc4Cl)c(C(N)=O)s3)c2cc1OC [GSK237701A] | 84% | 93% | 99% | 26% | 100% | 91% | 97% | 83% | 92% | 81% | 100% | 100% | 64% | 70% | 98% | 82% | 100% | 70% | 46% | 100%
8 | COc1ccc2c(-c3ccnc(Nc4cccc(OC(F)(F)F)c4)n3)cnn2n1 [GW810372X] | 0% | 2.3% | 29% | 83% | 88% | 24% | 100% | 83% | 100% | 62% | 100% | 90% | 19% | 80% | 100% | 100% | 100% | 7.5% | 62% | 65%
9 | Cc1cc(O)cc(C)c1/C=C/c1cncc(C(N)=O)c1 [GW435821X] | 98% | 100% | 100% | 100% | 100% | 100% | 100% | 100% | 100% | 90% | 100% | 93% | 100% | 100% | 100% | 94% | 100% | 59% | 92% | 100%
10 | CN1CCN(C(=O)c2ccc(NC(=O)Nc3ccc(N(C)c4ccnc(Nc5ccc(CS(C)(=O)=O)cc5)n4)cc3)cc2)CC1.Cl [GW830263A] | 77% | 71% | 74% | 2.6% | 35% | 44% | 100% | 90% | 70% | 38% | 100% | 61% | 58% | 0.1% | 52% | 98% | 76% | 13% | 4.7% | 5.4%
11 | NS(=O)(=O)c1ccc(Nc2ncc(-c3ccccc3)o2)cc1 [GW572399X] | 72% | 75% | 100% | 100% | 92% | 89% | 100% | 90% | 100% | 78% | 100% | 100% | 99% | 100% | 100% | 90% | 100% | 87% | 100% | 71%
12 | COc1cccc(-c2c[nH]c3c(N/N=C/c4ccncc4)ncnc23)c1 [GW814408X] | 53% | 27% | 59% | 70% | 73% | 33% | 100% | 87% | 100% | 100% | 100% | 93% | 23% | 76% | 59% | 96% | 75% | 80% | 31% | 18%
13 | Cl.O=S1CCN(Cc2ccc(-c3ccc4ncnc(Nc5ccc(OCc6ccccc6)c(F)c5)c4c3)o2)CC1 [GW576924A] | 100% | 97% | 100% | 95% | 100% | 100% | 100% | 100% | 94% | 100% | 100% | 100% | 100% | 100% | 100% | 100% | 100% | 89% | 100% | 100%
14 | COc1ccc(COc2ccc(Cc3cnc(N)nc3N)cc2OC)cc1 [GW632580X] | 94% | 100% | 100% | 100% | 72% | 99% | 91% | 94% | 100% | 86% | 100% | 69% | 99% | 100% | 95% | 89% | 100% | 89% | 92% | 77%
15 | O=C1Nc2ccc(C(=O)c3ccco3)cc2C1=Cc1cc(Cl)c(O)c(Cl)c1 [GW406108X] | 5.3% | 5.4% | 59% | 96% | 46% | 68% | 100% | 96% | 100% | 30% | 100% | 91% | 86% | 100% | 64% | 100% | 100% | 7.3% | 47% | 2.1%
16 | CC(C)COC(=O)c1ccc2c(c1)/C(=C/Nc1ccc(S(N)(=O)=O)cc1)C(=O)N2 [GW416981X] | 75% | 63% | 100% | 48% | 100% | 44% | 100% | 69% | 100% | 16% | 100% | 100% | 50% | 100% | 100% | 100% | 100% | 56% | 63% | 14%
17 | CCn1c(-c2nonc2N)nc2c(C#CC(C)(C)O)nc(OCCNC)cc21.Cl [GSK949675] | 75% | 47% | 100% | 100% | 89% | 100% | 100% | 91% | 98% | 73% | 100% | 100% | 92% | 100% | 88% | 100% | 100% | 100% | 96% | 87%
18 | COc1cccc(-n2ncc3c(N/N=C/c4ccncc4)ncnc32)c1 [GW784752X] | 33% | 23% | 54% | 100% | 95% | 64% | 100% | 98% | 94% | 100% | 100% | 100% | 37% | 0% | 99% | 100% | 100% | 96% | 66% | 83%
19 | Nc1ncnc2occ(-c3ccc(NC(=O)Nc4cc(C(F)(F)F)ccc4F)cc3)c12 [GW770249X] | 73% | 29% | 0% | 16% | 97% | 100% | 100% | 18% | 75% | 69% | 100% | 90% | 95% | 100% | 100% | 100% | 79% | 80% | 62% | 100%
20 | COc1ccc2[nH]c3c4[nH]c5ccc(OC)cc5c4c4c(c3c2c1)C(=O)NC4=O [GW296115X] | 64% | 44% | 70% | 90% | 91% | 89% | 97% | 89% | 87% | 48% | 95% | 66% | 94% | 66% | 76% | 89% | 100% | 39% | 84% | 47%

Reference: publication PMC7826789 (International Journal of Molecular Sciences, 2021)
